# According to PubChem BioAssay (NCATS):
# Inconclusive results are not listed. The source made the active and inactive calls. The call rests on the fitted dose curve; in most records, active means well fitted inhibition curve with a large enough effect; inconclusive means small, poorly fitted or top-dose-only effect; inactive means flat fitted curve, though single readings scatter.
# Tested on: HACAT
# Test: qHTS assay to identify novel small-molecules to repurpose for Merkel cell carcinoma treatment (AID 1296009); further: nearly all actives have a fitted effect of over 60% in size
# Conditions: MCC and control cell lines, CellTiter-Glo viability, 72 h; at 44.8 µM (top of the series) unless noted
# Outline: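 Viability readout: ATP luminescence (CellTiter-Glo) after 72 hr drug exposure at 37 degree celsius. Dose-response format was 8 points for NPC and 11 points for MIPE; data normalized to in-plate controls.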
row,SMILES,outcome
1,CC1CC(=O)[C@]2(O)C(C(=O)OCCc3ccc(O)c(O)c3)=CO[C@@H](O[C@@H]3O[C@H](CO)[C@@H](O)[C@H](O)[C@H]3O)[C@H]12 (some centres undefined),inactive [at 17.4 µM]
2,COc1cc(/C=C/C(=O)OC[C@H]2O[C@@H](OC3OC=C(C(=O)O)C4C(O)CC(C)(O)C34)[C@H](O)[C@@H](O)[C@@H]2O)cc(OC)c1O (some centres undefined),inactive [at 17.4 µM]
3,CC(=O)OC[C@]12[C@@H](OC(=O)c3ccoc3)C[C@@H]3[C@@H](OC(C)=O)[C@]1(OC3(C)C)[C@@](C)(O)C[C@H](OC(=O)c1ccoc1)[C@@H]2OC(=O)c1ccoc1,inactive [at 17.4 µM]
4,CC(=O)O[C@H]1C[C@@H](O)C(C)(C)C2C[C@@H](OC(C)=O)[C@]3(C)C(CC[C@@]4(C)[C@H](c5ccoc5)OC(=O)[C@H]5O[C@]543)[C@]21C (some centres undefined),inactive [at 17.4 µM]
5,CC(=O)OC12CC(C)C(O)C1/C=C(/COC1OC(CO)C(O)C(O)C1O)CCC1C(/C=C(\C)C2=O)C1(C)C (centres undefined),inactive [at 17.4 µM]
6,C=C(CCO[C@@H]1O[C@H](CO)[C@@H](O)[C@H](O)[C@H]1O)C(=O)O,inactive
7,Cc1cc(C(=O)N2Cc3cnn(C)c3Nc3ccccc32)ccc1CNC(=O)N1CCN(Cc2cc(O)cc(O)c2)CC1,inactive
8,O=C(O)C1(c2ccc(-c3ccc(Cl)c(Cl)c3)c(F)c2)CC1,inactive
9,C[C@@H]1O[C@@H](O[C@H]2[C@H](OC(=O)[C@]34CCC(C)(C)C[C@H]3C3=CCC5[C@@]6(C)C[C@@H](O)[C@@H](O)[C@@](C)(CO)C6[C@H](O)C[C@@]5(C)[C@]3(C)CC4)OC[C@H](O)[C@@H]2O)[C@H](O)[C@H](O)[C@H]1O[C@@H]1OC[C@@H](O)[C@H](O[C@H]2O[C@H](C)[C@@H](O)[C@H](O)[C@@H]2O)[C@H]1O (some centres undefined),inactive [at 9.27 µM]
